# About 2,100 (0.66%) of roughly 320,000 compounds were called active. Another 53% or so got no clear call; they are omitted. The call rests on the fitted dose curve; in most records, active means well fitted inhibition curve with a large enough effect in the signal ratio, with a control signal flat (not every such curve was filed as active); inconclusive means small, poorly fitted or top-dose-only effect, or effect the other way, or a change in a side signal; inactive means flat fitted curve, though single readings scatter; the % refers to the signal ratio. This excerpt belongs to a sample that is enriched for actives.
# Test: qHTS Assay for Lipid Storage Modulators in Drosophila S3 Cells;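 on cell number change: cells counted by Cell Tracker Red CMTPX staining in the red channel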
# Details: BODIPY lipid droplet fluorescence, 18-24 h, cells fed with added oleic acid; cell number change: measured here: cell count max response; series mostly up to 46.1 µM
# Summary of the method: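 Laser-scanning cytometry quantifies lipid droplet accumulation (500–530 nm total intensity; droplet/cell object ratio) in oleic acid-fed (400 uM added) Drosophila S3 cells treated with a concentration series. 20 uM Triacsin C defined 100% inhibition.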
# Potency means the concentration at half of the fitted maximal effect.
Compound,Potency,cell number change [%]
COC(=O)c1c(NC(=O)CSc2nnc(C)c(=O)[nH]2)sc(C)c1C,inactive,-15.8
CC(C)c1ccc2[nH]c3nc(SCC(=O)N4CCOCC4)nnc3c2c1,inactive,-11.8
Cc1cccc(N2CCN(C(=O)C(NS(=O)(=O)c3cccs3)c3ccccc3)CC2)c1C (stereo not drawn),inactive,-2.06
CCC1Oc2ccccc2N(CC(=O)NC2CCCCC2)C1=O (stereo not drawn),inactive,2.82
O=C1N/C(=N/O)S/C1=C/c1cccnc1,inactive,16
O=C(Nc1ccccn1)c1onc2c1CCCC2,inactive,
N#Cc1ccc(COc2cccc3cccnc23)cc1,inactive,-22.2
COc1ccc(OC)c(NC(=O)CCCNC(=O)Cn2cnc3sc(C)c(C)c3c2=O)c1,3.66 µM (active),10.8
O=C(Nc1cccc(C(F)(F)F)c1)c1cncs1,inactive,
COc1ccccc1C(=O)Nc1ccc2[nH]ncc2c1,inactive,0.824
CN1CCN(c2ncnc3sc(-c4ccccc4)cc23)CC1,inactive,24.2
Cc1cc(C)cc(OCCCCCNCCO)c1,inactive,-17.6
O=C(NCS(=O)(=O)c1ccccc1)c1ccccc1,23.1 µM (active),0.335
CC(C(=O)Nc1cc(C(F)(F)F)ccc1N1CCOCC1)N1C(=O)C2CC=CCC2C1=O (stereo not drawn),1.46 µM (active),-1.98
CCC(C)[C@H](NC(=O)NCc1cccc(OC)c1)C(=O)O (stereo partly drawn),6.51 µM (active),1.61
CC(c1ccc(O)cc1)(c1ccc(O)cc1)c1ccc(CCBr)cc1,inactive,-16
Fc1cccc(Nc2ncnc3[nH]ncc23)c1,inactive,
CCCCn1c(-c2ccc(C(C)(C)C)cc2)nc2cc3[nH]c(=O)c(C(C)C)nc3cc21,inactive,-12.9
CCOc1ccccc1/C=N/n1nnnc1N,inactive,-5.74
CNC(=O)CN(C)S(=O)(=O)c1ccc(F)cc1,20.6 µM (active),
COc1cc(C(=O)NCC(=O)NC(C)CCc2ccccc2)cc(OC)c1OC (stereo not drawn),inactive,-6.74
Cc1[nH]c2ccccc2c1/C=C(\C#N)C(=O)NC1CC1,inactive,
COC(=O)CSc1nc(N2CCOCC2)c2c(c1C#N)CC(C)(C)N(C)C2,inactive,15.3
O=S(=O)(NC(=NCCc1ccc(Cl)cc1)c1ccccc1Cl)c1cccs1,inactive,1.69
CC(Sc1ccc2ccccc2c1)C(=O)NC(N)=O (stereo not drawn),inactive,22.5
COc1cccc(N2C(=O)C3CCCN3C2c2cccs2)c1 (stereo not drawn),inactive,
COc1ccc([C@H]2CC(=O)C=C(c3ccc(C)c(F)c3)C2)cc1,inactive,-9.27

# Reference: PubChem BioAssay AID2685 (National Center for Advancing Translational Sciences (NCATS), 2010)
